Laboratory results as given in ChEMBL document CHEMBL1201862, “PubChem BioAssay data set” (2004).
About 2,500 (4.4%) of roughly 57,000 sequences were called active. No stated cut-off is given here; in the data, active = GI50 up to about 1.1 µM and inactive = higher. These entries were drawn from the full list. Results with a measured potency or affinity are listed apart.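 Each compound was tested at five concentrations against cells in 96-well plates for 48 hours. GI50 is the concentration that inhibits growth by half.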

tested on: OVCAR-5; assay: NCI tumour cell line growth inhibition, 48 h

| Substance | GI50 |
| --- | --- |
| mu-(1,7-nanodiamine-N,N')bis-(cis-aminedichloroplatimum (II)), CHEMBL2146215 | > 100 µM |
| CISPLATIN, CHEMBL11359 | 4.51 µM |
| [Bis(aminomethyl)pentamethylenesilane]dichloropaltinum(II), CHEMBL2146202 | 3.38 µM |
| [Bis(aminomethyl)ethylmethylsilane]tetrachloroplatinum(IV), CHEMBL2146192 | 6.49 µM |
| [Bis(aminomethyl)pentamethylenesilane]tetrachloropaltinum(IV), CHEMBL2146204 | 6.27 µM |
| cis-Bis[[(trimethylsilyl)methyl]amino]tetrachloroplatinum(IV), CHEMBL2146191 | 30.3 µM |
| [Bis(aminomethyl)dimethylsilane]tetrachloroplatinum(IV), CHEMBL2146190 | 7.29 µM |
| [Bis(aminomethyl)dimethylsilane]dichloroplatinum (II), CHEMBL2146201 | 30.5 µM |
| [Bis(aminomethyl)tetramethylenesilane]dichloropaltinum(II), CHEMBL2146205 | 7.55 µM |
| [Bis(aminomethyl)tetramethylenesilane]tetrachloropaltinum(IV), CHEMBL2146189 | 4.22 µM |
